The values that follow come from PubChem BioAssay (NCI).

Each structure is given as a SMILES string. This is part of a sample that, as a whole, favours compounds with a hit. Of some 83,000 tested, about 20% had one in any assay.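 48-hour exposure, single concentration, 96-well plates; percent growth endpoint where 0 means no net growth. Active: below 10.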 Values without a mark were called inactive. Calls of active or inactive are those of the source.

Common to all, as to assay: NCI-60 one-dose screen, 48 h (100 = growth as untreated, 0 = no growth, -100 = all killed)
What all share (settings): 10 µM unless noted

The subject of experiment [1] is NCI-H23 lung.
The test system of experiment [2] is NCI-H226 lung.
Experiment [3] has as its system NCI-H322M lung.
Experiment [4] deals with HOP-62 NSCLC.
Experiment [5] concerns NCI-H460 lung.
Experiment [6] deals with HOP-92 NSCLC.
Experiment [7] deals with NCI-H522 lung.
Experiment [8] concerns A549/ATCC NSCLC.
The subject of experiment [9] is 786-0 renal.
The test system of experiment [10] is COLO 205 colon.

As for `CC(C)(C)c1ccc(O)c(Br)c1`, the growth in experiment [1] was 93.6%; in experiment [2], 92.5%; in [3], 101%; in experiment [4] it was 107%; in experiment [5], 95.6%; in [6], 98.2%. Moreover, the growth in experiment [7] is 119%; in [8], 107%; in experiment [9], 100%; in [10], 105%.
With `Cc1ccc2c(c1)sc(-c1ccc(N(C)C)cc1)[n+]2C`, the growth in experiment [1] is 12.2%; in experiment [2], 17.8%; in [3], 12.7%; in experiment [4], 1.81% (active); in experiment [5], -25.7% (active); in experiment [6] it was -38.6% (active). Further, the growth was 8.21% (active) in [7], 26.6% in experiment [8], 7.31% (active) in experiment [9] and -83% (active) in [10].
For `COc1cc(OC)c(/C=C/c2c3ccccc3cc[n+]2C)c(OC)c1`, the growth in experiment [1] was 17.3%; in [2] it was 33.3%; in [3] it was 32.9%; in experiment [4], 35.3%; in experiment [5] it was 10.8%; in experiment [6], 36.6%. Further, the growth in experiment [7] is -19.3% (active); in [8], 14.7%; in [9] it was 62.8%; in [10], -35.3% (active).
`CCOC(=O)/C(=C\c1ccc2ccccc2c1)P(=O)(OCC)OCC`: the growth in experiment [1] was 41.1%; in experiment [2], 55.7%; in experiment [3], 70%; in [4], 40.6%; in experiment [5], 20%; in experiment [6], 40.7%. The growth in [7] is -31.7% (active); in [8], 55.8%; in experiment [9] it was 11.6%; in experiment [10], 42.2%.
In the case of `CN(C)CC(C)(CN(C)C)C(=O)/C=C/c1c(Cl)cccc1Cl`, the growth is 45.9% in [1]; 11.1% in [2]; 70.6% in experiment [3]; 94.6% in [4]; 57.9% in experiment [5]; 40.1% in experiment [6]. Moreover, the growth in experiment [7] was -80.9% (active); in experiment [8] it was 80.6%; in [9], -44% (active); in experiment [10], 101%.
Turning to `Fc1ccc(NCCS)cc1`, the growth in experiment [1] was 97.4%; in [2] it was 104%; in experiment [3], 103%; in [4] it was 99.6%; in [5] it was 102%; in [6], 103%. The figures for the growth in [7], in experiment [8] and in experiment [10] were 90%, 92.7% and 108%, respectively.
With `O=C(/C=C/c1ccccc1)c1ccccc1O`, the growth in experiment [1] is 82.3%; in experiment [2], 91.6%; in [3], 90.2%; in [4], 103%; in experiment [5], 93.2%; in experiment [6], 74.4%. Also, the growth in experiment [7] was 69.6%; in experiment [8] it was 83.9%; in experiment [9], 79.7%; in [10], 105%.
Turning to `O=C1/C(=C\c2ccc([N+](=O)[O-])cc2)CS(=O)(=O)C/C1=C/c1ccc([N+](=O)[O-])cc1`, the growth in experiment [1] is -83.2% (active); in experiment [2], -67.2% (active); in experiment [3], -93.7% (active); in experiment [4], -95.2% (active); in [5], -54.5% (active); in experiment [6], -79.1% (active). The growth in experiment [7] was -79.9% (active); in [8] it was -50% (active); in [9] it was -96.5% (active); in experiment [10], -82.4% (active).
With `Oc1ccccc1N=Cc1ccccc1`, the growth was 64.2% in [1]; 86.3% in experiment [2]; 87.5% in [3]; 99.1% in [4]; 94.4% in experiment [5]; 102% in [6]. In addition, the figures for the growth in experiment [7], in [8] and in experiment [10] were 81.1%, 98.2% and 125%, respectively.
In the case of `S=C(SSC(=S)N1CCOCC1)N1CCOCC1`, the growth in experiment [1] is 48.9%; in experiment [2] it was 94.5%; in experiment [3], 116%; in experiment [4], 104%; in [5], 2.9% (active); in experiment [6], 122%. Also, the growth is -50.2% (active) in experiment [7], 57.2% in [8], 103% in experiment [9] and 28.6% in experiment [10].
Consider `Cc1cccc2c(N)c3ccccc3nc12`, for which the growth in experiment [1] is -39.6% (active); in experiment [2] it was -9.22% (active); in experiment [3], -2.56% (active); in [4], -7.52% (active); in [5] it was -17.4% (active); in [6] it was -20.4% (active). The growth in experiment [7] was -36% (active); in experiment [8], -68.6% (active); in experiment [9], -9.45% (active); in experiment [10], -48.2% (active).
For the compound `CCC(C)C(N)C(=O)NC(CC(N)=O)C(=O)NC(CC(C)C)C(=O)NC(CCCCN)C(=O)NC(C)C(=O)NC(CC(C)C)C(=O)NC(C)C(=O)NC(C)C(=O)NC(CC(C)C)C(=O)NC(C)C(=O)NC(CCCCN)C(=O)NC(CCCCN)C(=O)NC(C(=O)NC(CC(C)C)C(N)=O)C(C)CC` (stereo not drawn), the growth is 82.1% in [1]; 113% in experiment [2]; 100% in experiment [3]; 74.9% in [4]; 79.3% in [5]; 61% in experiment [6]. Besides, the growth in [7] is 85.2%; in experiment [8] it was 90.3%; in [9] it was 68.1%; in experiment [10], 90%.
Take `CCOC(=O)C1=NN(c2ccccc2)C(=O)/C1=C\N1C(=O)/C(=C/c2cccc(O)c2)SC1=S`: the growth is 87.8% in [1]; 103% in experiment [2]; 98.9% in [3]; 84% in [4]; 103% in [5]; 73.6% in experiment [6]. Also, the growth in experiment [7] was 82.3%; in experiment [8] it was 79.3%; in [9] it was 98.8%; in [10], 114%.
For the compound `O=C(OC12CC3CC(CC(C3)C1)C2)c1ccc(NCc2cc(O)ccc2O)cc1`, the growth was -21.9% (active) in experiment [1]; -63.6% (active) in experiment [2]; 47.6% in [3]; -55.7% (active) in experiment [4]; 3.32% (active) in experiment [5]; -36.9% (active) in experiment [6]. Moreover, the growth was -74.7% (active) in experiment [7], -21.9% (active) in [8], -90% (active) in experiment [9] and -71.2% (active) in [10].
